Compounds with a hit are over-represented: about 0.88% of the library has one in this group of screens.
MT1-MMP txn act: MT1-MMP promoter reporter activation – cell-based, luciferase luminescence, primary screen; HT1080 MT1-MMP promoter luciferase reporter, overnight; hits give high values; activation factor at 10 µM; 86,000 tested, 0.16% active; AID 750, 2007;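 active = activation factor of at least 2 for MT1-MMP transcription at 10 µM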
FXIa inh mix: FXIa protease inhibitors in compound pools, primary screen, biochemical, 10-compound mixtures; purified FXIa, fluorogenic substrate, pooled mixtures; inhibition, % at 5 µM; 62,000 tested, 0.19% active; AID 680, 2007;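 also: each value is inhibition by a whole ten-compound pool holding the compound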
FXIIa inh mix: human factor XIIa inhibitors, primary screen, biochemical, pooled compound mixtures, fluorogenic substrate; Coagulation factor XII (Homo sapiens), P00748; purified FXIIa; inhibition, % at 5 µM; 62,000 tested, 0.2% active
Target sequence (P00748 20-372 limits assumed): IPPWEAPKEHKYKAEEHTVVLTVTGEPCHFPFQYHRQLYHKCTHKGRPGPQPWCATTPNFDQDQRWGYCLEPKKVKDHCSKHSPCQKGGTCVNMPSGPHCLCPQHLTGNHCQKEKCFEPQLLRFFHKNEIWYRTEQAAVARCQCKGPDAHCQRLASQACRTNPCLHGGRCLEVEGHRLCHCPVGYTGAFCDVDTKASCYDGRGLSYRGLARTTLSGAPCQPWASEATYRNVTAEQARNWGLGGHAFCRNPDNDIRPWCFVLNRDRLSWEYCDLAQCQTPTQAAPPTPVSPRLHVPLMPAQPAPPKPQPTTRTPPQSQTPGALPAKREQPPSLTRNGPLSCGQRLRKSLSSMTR
Target sequence (P00748 373-615 limits assumed): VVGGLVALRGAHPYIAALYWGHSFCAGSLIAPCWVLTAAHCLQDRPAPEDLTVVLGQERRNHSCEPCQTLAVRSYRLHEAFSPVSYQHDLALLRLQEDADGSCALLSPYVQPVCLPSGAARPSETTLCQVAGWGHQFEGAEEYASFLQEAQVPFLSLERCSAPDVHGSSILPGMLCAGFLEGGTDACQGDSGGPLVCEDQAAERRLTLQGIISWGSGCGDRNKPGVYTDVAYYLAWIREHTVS
HER2 expr 66K: inhibitors of Her2 protein expression, primary screen, SKBR-3 cells, AlphaScreen, 66K library; Receptor tyrosine-protein kinase erbB-2 (Homo sapiens), P04626; SKBR-3 HER2 protein level, 18-24 h; hits give low values; HER2 level % of control, % at 10 µM; 65,000 tested, 0.69% active;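 active = HER2 level under 5% of the carrier-only control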;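 also: lower value means stronger loss of Her2 protein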
Of the large screens only hits and unclear results are named; the others gave an inactive call. Rule as the data show it, unless noted: active = inhibition above about 20% (passing the limit was not always enough); inactive = the rest.

O=C(NCc1ccco1)C1CCN(S(=O)(=O)c2cccc3cccnc23)CC1	HER2 expr 66K -17
O=C(c1ccco1)N(Cc1ccco1)c1ccc(O)cc1	HER2 expr 66K -16
COC(=O)Nc1ccc(S(=O)(=O)N(CCO)CC(F)(F)C(F)F)cc1	HER2 expr 66K -19
COCn1c(COc2ccc3ccccc3c2)nc2ccccc21	MT1-MMP txn act 2.3 (no result: FXIa inh mix, FXIIa inh mix, HER2 expr 66K)
COc1ccccc1N=Cc1nc(-c2ccccc2)oc1OC(C)=O	FXIa inh mix 50 (no result: MT1-MMP txn act)
CCOC(=O)N1CCN(C(=O)c2ccc3c(=O)n(Cc4ccccc4)c(=S)[nH]c3c2)CC1	FXIa inh mix 57
O=c1[nH]c(-c2ccccn2)nc2ccccc12	none (no result: FXIa inh mix, FXIIa inh mix)
COC(=O)CCCCCN1C(=O)NC(CC2CC2)C(C(=O)OCc2ccccc2)=C1C (configuration not stated)	none (no result: FXIa inh mix, FXIIa inh mix, HER2 expr 66K)
COc1cccc(-n2c(SCC(=O)O)nnc2-c2cccnc2)c1	HER2 expr 66K -18
COC(=O)c1ccc(C(NC(=O)OCc2ccccc2)/C(C)=C/[C@@H](C)C(=O)N2CCN(C)CC2)cc1 (some centres not stated)	none (no result: FXIa inh mix, FXIIa inh mix, HER2 expr 66K)
Cn1c(=O)c2c(SCc3cccc(C(F)(F)F)c3)nc(-c3ccco3)nc2n(C)c1=O	HER2 expr 66K -4.9
CCOC(=O)CSc1nnc(-c2ccc(NS(=O)(=O)c3ccc(C)cc3)cc2)o1	HER2 expr 66K -1.4
CC(C)(C)OC(=O)NCCc1nnc(S(=O)(=O)Cc2ccc(Cl)cc2Cl)o1	HER2 expr 66K -16
O=C(Cc1ccccc1)Nc1nc2ccccc2s1	MT1-MMP txn act 2 (no result: FXIa inh mix, FXIIa inh mix, HER2 expr 66K)
CC1(C)Cc2c(sc(NC(=O)c3ccc(Br)o3)c2C#N)CO1	MT1-MMP txn act 2.3 (no result: FXIa inh mix, FXIIa inh mix)
COC(=O)[C@@H]1C[C@@H]2CC[C@@H](O)C[C@@H]2N1Cc1ccc(-c2ccccc2)cc1	none (no result: FXIa inh mix, FXIIa inh mix, HER2 expr 66K)
O=C1c2ccccc2-c2ncnc3cccc1c23	none
COc1ccccc1-c1ccc(NC2CCCC2)nn1	MT1-MMP txn act 2.1 (no result: FXIa inh mix, FXIIa inh mix, HER2 expr 66K)
COc1ccc(-c2nc(C#N)c(NCc3ccc(C)cc3)o2)cc1OC	none
Cc1cc(C)c(O)c(-c2cc(C(=O)Nc3ccc(S(=O)(=O)N4CCOCC4)cc3)[nH]n2)c1	HER2 expr 66K -11
COc1ccc2[nH]c3c(NCc4ccco4)ncnc3c2c1	MT1-MMP txn act 2.1 (no result: FXIa inh mix, FXIIa inh mix, HER2 expr 66K)
CCOC(=O)C1=C(C)N(CCCC(=O)NCCn2c(-c3ccccc3)cc(C(=O)OC)c2C)C(=O)NC1c1ccc([N+](=O)[O-])cc1 (configuration not stated)	none (no result: FXIa inh mix, FXIIa inh mix, HER2 expr 66K)
CC1Cc2ccccc2N1C(=O)CSc1nnc2c(n1)[nH]c1ccc(F)cc12 (configuration not stated)	none (no result: FXIa inh mix, FXIIa inh mix, HER2 expr 66K)
CC(C)(C)c1ccc(-c2nc(C#N)c(NCc3ccncc3)o2)cc1	MT1-MMP txn act 2
Cc1nnc(Sc2nc(Sc3nnc(C)s3)nc(N3CCN(C)CC3)n2)s1	HER2 expr 66K -33
CC(=O)Nc1cc(OC(C)=O)c2nonc2c1OC(C)=O	HER2 expr 66K -6.9
CCOc1cc(S(=O)(=O)NCCc2cccc(C)c2)c(OCC)cc1-n1cnnn1	HER2 expr 66K 3.6
CCCC[C@@H]1C[C@H]1C(NC(=O)c1ccco1)c1ccc(-c2ccccc2)cc1 (some centres not stated)	none (no result: FXIa inh mix, FXIIa inh mix, HER2 expr 66K)
CCn1c(COc2cccc(C)c2)nc2ccccc21	none (no result: FXIa inh mix, FXIIa inh mix, HER2 expr 66K)
CCC1(C)N=C(c2ccc3c(c2)OCO3)CC(c2ccccc2O)N1 (configuration not stated)	MT1-MMP txn act 2.4 (no result: FXIa inh mix, FXIIa inh mix, HER2 expr 66K)
O=S(=O)(Nc1ccc2c(c1)CCC2)c1cccs1	HER2 expr 66K -26
CC(C)Cn1c(=O)c(C(=O)Nc2cnccn2)c(O)c2ccccc21	none
O=S(=O)(NCc1ccco1)c1cccc2cccnc12	HER2 expr 66K -16
CCN(CC)CCNc1ncnc2c1[nH]c1ccc(OC)cc12	none (no result: FXIa inh mix, FXIIa inh mix)
CC1(C)CC(=O)C2=C(C1)OC1=C(C(=O)CC(C)(C)C1)C2c1ccc(O)cc1O	HER2 expr 66K -0.6
COc1ccc(CNc2ccc(-c3ccccc3OC)nn2)cc1	none (no result: FXIa inh mix, FXIIa inh mix, HER2 expr 66K)
CCOC(=O)C1=C(C)N(CCCC(=O)O)C(=O)NC1C(CC)CC (configuration not stated)	none (no result: FXIa inh mix, FXIIa inh mix, HER2 expr 66K)
O=C(Cc1ccccc1I)Nc1ccccc1	none (no result: FXIa inh mix, FXIIa inh mix, HER2 expr 66K)
COc1ccc(-n2c(SCC(N)=O)nnc2-c2cccnc2)cc1	none (no result: FXIa inh mix, FXIIa inh mix, HER2 expr 66K)
O=C1CCCC(O)=C1C=Nc1ccc(O)cc1	none
CCOC(=O)C1=C(C)N(CCCC(=O)O)C(=O)NC1c1ccc2c(c1)OCO2 (configuration not stated)	none (no result: FXIa inh mix, FXIIa inh mix, HER2 expr 66K)

Screens (PubChem BioAssay)
